# Source: PubChem
# IP6K1 inh: inhibitors of human IP6K1 | IP6K1 kinase, ADP-Glo luminescence, 2 h; active compounds read low | activity change, % (series mostly up to about 58 µM) | actives 0.81% (n = 140,000) | AID 1645851; in the data active = activity change below about -25%
#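 ADP-Glo luminescence measures ADP made by human IP6K1 during a 2 h RT reaction with ATP/IP6 (mix at 1.3 mM/130 uM); top library doses 57.5 and 19.1 uM final.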
# KDM5B inh: inhibitors of human KDM5B histone demethylase; Q9UGL1; KDM5B demethylase, FDH-coupled NADH fluorescence (FDH is formaldehyde dehydrogenase); Potency, µM (titrated, usually from 57.7 µM), actives largely listed as inhibitors; actives 2.6% (n = 220,000); also: nearly all actives have a fitted effect of over 70% in size
#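 Here, H3K4me3 peptide (12.5 µM in substrate mix) is demethylated by KDM5BΔAP, 200 nM final, after 10 min compound exposure. Formaldehyde product is coupled through FDH (0.25 U/mL in mix) to NADH fluorescence; 30-min ΔRFU feeds dose-response curves.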
# SNCA expr inhib: inhibitors of alpha-synuclein (SNCA) gene expression; actives 0.17% (n = 140,000); Potency, µM (doses to about 57.2 µM), actives largely listed as inhibitors; HEK-293 SNCA-luciferase knock-in, luminescence, 24 h; AID 1671194; also: nearly all actives have a fitted effect of over 45% in size
# HEK293 viab: reduces viability of HEK-293 SNCA reporter cells | Potency, µM (top dose mostly 57.1 µM), actives largely listed as cytotoxic | AID 1671193 | actives 0.12% (n = 150,000) | HEK-293-SNCA-luc viability, GF-AFC fluorescence, 24 h; also: nearly all actives have a fitted effect of over 30% in size
#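 Cytotoxicity counterscreen: after 24 h compound treatment of genome-edited SNCA-luciferase HEK-293 cells, live-cell protease substrate GF-AFC read by fluorescence after 30 min; activity scaled between DMSO (0%) and medium-only (-100%), curves Hill-fitted.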
# Hits are given with their value; 0 = inactive; ? = inconclusive; - = not tested or not shown. An excerpt weighted towards active compounds, which were near 2.8% of everything screened. Unless noted, calls follow the shape of the dose curve; as a rule, active = well fitted curve in the direction sought with a large enough effect; inconclusive = small, poorly fitted or top-dose-only effect, or another doubt; inactive = no such curve, though single readings can be large; an effect the other way counts as inactive or inconclusive.
SMILES,IP6K1 inh,KDM5B inh,SNCA expr inhib,HEK293 viab
O=C(c1cc(-c2ccc(F)cc2)nc2ccccc12)N1CCC(c2nc(C3CCOCC3)no2)C1 (centres undefined),0,28µM,0,0
CCOCCCNC(=O)NCC1Cn2cccc2CN1Cc1ccccc1 (centres undefined),0,28µM,0,0
CCNc1ncc(C(=O)NC2CC(c3nnc(CO)n3CC)C2)cn1 (centres undefined),0,25µM,0,0
Cc1cc2cc(-c3c(C)noc3C)nc(-c3ccc(CO)cc3)c2o1,0,?,0,0
CN1Cc2cccn2CC1CNC(=O)c1ccccc1F (centres undefined),0,?,0,0
CCOc1ccccc1CN1CCC2(CCN([S+](=O)([O-])c3ccc(C)cc3)CC2)Oc2ccccc21,0,?,0,?
O=C(c1nc(-c2ccsc2)c2ccccn12)N1CCN(c2ncccn2)CC1,0,25µM,0,0
COC(=O)c1ccc(COC[C@@H]2CN(C(C)C)S(=O)(=O)[C@H]2c2ccccc2)cc1,0,-,-,-
COc1ccccc1C(=O)N1CCCn2nc(C)c(-c3ccccc3C(C)C)c21,0,0,0,0
Cc1nc(CN2Cc3nc(N(C)c4ccccc4)ccc3OCC2=O)cs1,0,?,0,0
Cc1cc(F)ccc1Nc1ncncc1-c1nc(-c2ccccc2)no1,0,7.94µM,?,0
O=C(c1cccc(Cl)c1)N1Cc2ccccc2CC2(CCCN2Cc2ccncc2)C1 (centres undefined),0,50.1µM,0,0
COC(=O)c1ccc(CN(C)C(=O)CCc2ncc(-c3ccc(F)cc3)o2)cc1,-,0,-,-
COc1ccc(C2CC(c3ccccc3)=NN2c2ccc(S(N)(=O)=O)cc2)cc1 (centres undefined),0,-,13.6µM,0
CCC(C)c1ccc(NC(=O)C2CC3C=CC2C3)cc1 (centres undefined),-,0,-,-
COc1ccc(Nc2ncc(-c3ccccc3OC)c3c2OCC3)cn1,0,35.5µM,0,0
O=C(Nc1cccc(F)c1)c1ccc(Cn2ccn3nc4c(c3c2=O)CCCC4)cc1,0,25µM,?,0
COc1cccc(CNC(=O)[C@H](Cc2ccccc2)NC(=O)N2CCn3c2nc2ccccc23)c1,-,0,-,-
Cc1ccc(C(=O)N2CCN(c3cc(-c4ccccc4)[nH]n3)CC2)cc1F,0,0,0,0
COCCN1CCC(CNc2nccc(-c3ccccn3)n2)C1 (centres undefined),0,28.2µM,0,0
Cc1ccc(-c2ccc3nnc(CNC(=O)c4cccn4C)n3n2)cc1C,0,0,?,0
CC(C)c1noc(-c2cccn3c(CNC(=O)c4c(F)cccc4F)nnc23)n1,0,28.2µM,0,0
Cc1noc2c(-c3cccnc3NC3CCC(O)CC3)cc(-c3ccccc3)nc12 (centres undefined),0,?,0,0
COc1cc(OC)cc(C(=O)NC2CCN(c3cc(-c4cccs4)[nH]n3)C2)c1 (centres undefined),0,3.5µM,?,?
COc1ccccc1NC(=O)c1c(C)oc2ccn(Cc3ccc(F)cc3)c(=O)c12,0,32µM,?,0
SMILES,IP6K1 inh,KDM5B inh,SNCA expr inhib,HEK293 viab
COc1ccc(CNc2nc3ccccc3nc2NS(=O)(=O)c2cccc3nsnc23)cc1,-,0,-,-
CN1CCCN(C(=O)CCC[C@@H]2[C@H]3CCCN4CCC[C@@H](CN2Cc2ccccc2)[C@@H]34)CC1,0,0,0,?
N#Cc1ccc(CN2C[C@@H]3OCC(=O)N(CC(N)=O)[C@@H]3C2)cc1,0,35.5µM,0,0
Cc1cc2c(-c3ccccc3C)nc(-c3c(C)noc3C)cc2[nH]1,0,31.6µM,0,0
CCOC(=O)c1cnc2c(C)cc(C)cc2c1Nc1cccc(O)c1,-,0,-,-
CN(Cc1cc(C2CC2)n[nH]1)c1nccc(-c2cccnc2)n1,0,22µM,0,0
Cc1ccc([S+](=O)([O-])c2nnn3c2nc(NCc2ccncc2)c2ccccc23)cc1,0,?,0,0
Oc1ccc(-n2nnnc2SCc2cc(Cl)c3c(c2)OCCCO3)cc1,-,0,-,-
COCCCNC(=O)c1c(C)noc1-c1cc(OC)c(OC)c(OC)c1,0,32µM,0,0
CC(C(=O)NCc1ccc(Cl)cc1)N1CCCC(C(F)(F)F)C1 (centres undefined),-,0,-,-
Cc1oc(-c2ccccc2)nc1CC(=O)NC(C)C(C)C (centres undefined),-,0,-,-
CNC(=O)[C@@H](Cc1ccccc1)N1CCC[C@H]1C(=O)NCc1ccccn1,0,28µM,0,0
CCOC(=O)N1CCC(c2noc3nc(C4CC4)cc(C(=O)NC)c23)CC1,0,-,-,-
CN1CCCC2(C1)CN(C)c1ccc(C(=O)NCC3CCCCC3)cc12 (centres undefined),0,35.5µM,0,0
